From PubChem BioAssay (NCI)
The panel holds about 83,000 compounds, 20% with a hit somewhere; the sample as a whole holds those more often.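 Compound tested at a single concentration for 48 hours in 96-well plates; a percent growth value below 10 was scored as active.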 A number with no mark means an inactive call. Calls of active or inactive are those of the source.

Key:
Test in all cases: NCI-60 one-dose screen, 48 h (100 = growth as untreated, 0 = no growth, -100 = all killed)
Conditions in all cases: 10 µM unless noted
[1] = tested on: T-47D breast
[2] = tested on: BT-549 breast
[3] = tested on: MDA-MB-435 melanoma
[4] = tested on: SW-620 colon
[5] = tested on: MCF7 breast
[6] = tested on: HCT-116 colon
[7] = tested on: HCC-2998 colon
[8] = tested on: KM12 colon

Structure (SMILES)	growth [1]	growth [2]	growth [3]	growth [4]	growth [5]	growth [6]	growth [7]	growth [8]
C=C(C)[C@@H]1CC[C@]2(C(=O)N3CCN(C)CC3)CC[C@]3(C)[C@H](CC[C@@H]4[C@@]5(C)CC[C@H](OC(=O)c6ccccc6C(=O)O)C(C)(C)[C@@H]5CC[C@]43C)[C@@H]12	102%	111%	99.3%	101%	96.4%	90.8%	106%	106%
S=c1[nH]c(=S)c2c(-c3ccccc3)c(-c3ccccc3)oc2[nH]1	91.4%	119%	97.3%	101%	94.3%	97.9%	101%	102%
NNCCc1ccc(NC(=O)CCCc2ccc(C(=O)Nc3ccccc3N)cc2)cc1	28.7%	71%	71.1%	57.5%	57.8%	41.6%	92.4%	81.5%
C=CN(C(=O)N1CCN(c2cc3c(cc2F)c(=O)c(C(=O)O)cn3C2CC2)CC1)c1nc(-c2ccc(OC)cc2)cs1	44.1%	14.8%	19.7%	22.2%	8.52% (active)	11.4%	34.3%	21.4%
CN1CCN(CC(=O)Nc2ccc3ncnc(Nc4ccc(Oc5cccc(C(F)(F)F)c5)c(Cl)c4)c3c2)CC1	44.4%	73.1%	-86% (active)	-68% (active)	-51.3% (active)	6.69% (active)	-5.89% (active)	23.5%
Cc1ccc(C)c2c(C)c(C(=O)Nc3cccc(-n4cccn4)c3)oc12	7.95% [50 µM] (active)	61.5% [50 µM]	69.9% [50 µM]	70.2% [50 µM]	13.2% [50 µM]	50.7% [50 µM]	81.2% [50 µM]	56.3% [50 µM]
O=c1ccc(=O)n(-c2nc(-c3ccc([N+](=O)[O-])cc3)cs2)[nH]1	98.5%	98.5%	99.1%	101%	90.1%	95.2%	106%	99.6%
O=C(/C=C(O)/C=C/c1cccc2[nH]ccc12)/C=C/c1cccc2[nH]ccc12	65%	76.4%	-2.09% (active)	50.5%	16.5%	46.3%	102%	95.3%
O=C(O)[C@@H](Cc1ccc2ccccc2c1)NC(=O)n1c2ccccc2c2ccccc21	70.7%	11.3%	-53% (active)	27.3%	17.1%	9.76% (active)	21.4%	18.5%
COc1ccc2nc(Cl)c(/C=C3\CC(c4ccccc4)=NN(c4ccccc4)C3=O)cc2c1	73.1%	43.3%	90.3%	88.7%	82%	54.1%	85%	90.3%
CC/C(Cc1ccccc1)=C(\c1ccc(OCCCN(C)C)cc1)c1ccc(OC(=O)NCc2ccccc2)cc1	52.7%	95%	77.6%	14.5%	15.6%	10.4%	70.4%	72.8%
CC(=O)OC(c1ccccc1)C1CCOC1=O (configuration not stated)	106%	120%	96.3%	102%	102%	101%	97.2%	106%
CCOC(=O)C1=C(C)/C(=C\c2[nH]c(C)c(C(=O)OCC)c2C)N=C1C	66.8%	98.1%	80.6%	2.24% (active)	88.2%	74.5%	109%	81.9%
Cc1ccc(N2C(=O)CCC2=O)cc1	105%	80.6%	102%	96.1%	94.6%	92.9%	108%	103%
C#CCn1cnc2cnc(Nc3cccc(NC(=O)C=C)c3)nc21	66% [6.25 µM]	60.9% [6.25 µM]	60.6% [6.25 µM]	91.2% [6.25 µM]	77.4% [6.25 µM]	86.4% [6.25 µM]	97.9% [6.25 µM]	91.9% [6.25 µM]
Cc1ccc(C2CC(c3nc(-c4ccc(Cl)cc4)oc3C)=NN2C(=O)c2ccncc2)cc1 (configuration not stated)	77.7%	96%	88.7%	93.4%	84.1%	94.8%	97.6%	88.3%
O=C(O)c1ccc(-c2ccc(/C=N/Nc3nc(Nc4ccccc4)nc(N4CCCCC4)n3)o2)cc1	63.7%	-4.12% (active)	83.2%	86.6%	80.1%	57.8%	74.7%	61.7%
COc1ccc(N2CCC(=S)NC2=S)cc1	102%	105%	96.3%	104%	94.6%	104%	104%	101%
O=C1c2cccc3cccc(c23)C(=O)N1C/C=C/c1ccc2c3c(cccc13)C(=O)N(CCO)C2=O	76.7%	40.3%	94.4%	81.8%	80.1%	76%	85.7%	76.2%
[2H]C([2H])([2H])Oc1ccc(F)cc1/C=C/C(=O)/C=C(/C=C/c1cc(F)ccc1OC([2H])([2H])[2H])OB(F)F	54.2%	87.7%	70.8%	45.1%	37%	43.2%	114%	101%
O=C1/C(=C/c2ccc(O)c(O)c2)COc2ccc(-c3ccccc3)cc21	15.4%	31.7%	-6.77% (active)	-38.3% (active)	16%	12.7%	-23% (active)	19.6%
C[C@H](CCCC(=O)NCC#CCN1CCN(C)CC1)[C@H]1CC[C@H]2[C@@H]3CC[C@@H]4CC(=O)CC[C@]4(C)[C@H]3CC[C@]12C	101%	76.8%	95.5%	98.7%	79.7%	68.2%	104%	99.8%
CN1C(=O)/C(=C2\SC(=Nc3ccccc3)N(Nc3ccccc3)C2=O)c2ccccc21	82.2%	109%	106%	98.3%	86.2%	104%	113%	103%
CCCCNc1cc(-c2cn[nH]c2-c2cc(C)cc(OC)c2)nc(-c2cccnc2)n1	49.7%	85.3%	92.1%	107%	88.1%	91.7%	106%	93.9%
O=C(CCl)NNc1nccc(Nc2ccc(S(=O)(=O)Nc3ccncc3)cc2)n1	15.9%	25.6%	41.3%	28.5%	22.3%	10.7%	95.3%	62%
Cc1ccc(C=C2C(=O)NC(=O)NC2=O)cc1	113%	104%	109%	109%	98.8%	108%	112%	108%
COC(=O)C(Cc1ccccc1)NC(=O)c1ccc(NC(=O)c2[nH]c(C)c(Cl)c2Cl)c(OC(C)C)c1 (configuration not stated)	36.5%	82.1%	100%	42.4%	32.8%	0.768% (active)	80.1%	39.8%
O=C(CN1CCCCCC1)Nc1nc2ccc(NCc3ccc(Cl)cc3)cc2s1	94.7%	92.6%	100%	97.9%	84.9%	75.8%	114%	96.6%
CO[C@H](C(=O)[C@@H](O)[C@@H](C)O)[C@@H]1Cc2cc3cc(O[C@H]4C[C@@H](O[C@H]5C[C@@H](O)[C@H](O)C(C)O5)[C@H](O)C(C)(O)O4)cc(O)c3c(O)c2C(=O)[C@H]1O[C@H]1C[C@@H](O[C@H]2C[C@@H](O[C@H]3C[C@@H](OC)[C@H](O)C(C)O3)[C@@H](O)C(C)O2)[C@H](O)C(C)O1 (some centres not stated)	13.5%	4.37% (active)	24.8%	34%	6.89% (active)	6.03% (active)	39.9%	14.9%
